Screening data (PubChem BioAssay)
Sampled rows, rich in hits. Any-hit rate of the full collection: about 6.5%.
LASV entry inh – Lassa virus entry inhibition. Potency, µM (highest dose often 37.9 µM), without a hit: top-dose activity change, negative = inhibition, actives largely listed as inhibitors. Lassa virus pseudotype entry inhibition, cell reporter. AID 540256. 1.2% of 300,000 active; calls by dose curve; tested in HEK293 cells; note: potency is the fitted concentration of half-maximal effect; nearly all actives have a fitted effect of over 50% in size
FMDV inh – blocks foot and mouth disease virus; FMDV antiviral cell-based qHTS; Potency, µM (top dose mostly 57.9 µM), for the others: top-dose activity change, negative = inhibition, hits mostly inhibitors; 1.2% of 410,000 active; calls by dose curve; tested in HEK293T cells; note: read-out not given here; potency is the fitted concentration of half-maximal effect; nearly all actives have a fitted effect of over 45% in size
Vaccinia Venus – inhibitors of vaccinia virus (Venus reporter). Vaccinia virus Venus reporter expression, fluorescence. Potency, µM (doses to about 36.5 µM), inactives show at the top dose activity change, negative = inhibition, actives largely listed as inhibitors. 0.46% of 330,000 active; calls by dose curve; tested in A549 cells; note: potency is the fitted concentration of half-maximal effect; nearly all actives have a fitted effect of over 30% in size
Marburg entry inh – blocks Marburg virus binding to or entry into cells; Marburg virus pseudotyped entry inhibition, cell reporter; Potency, µM (highest dose often 37.8 µM), without a hit: at the top dose activity change, negative = inhibition, most hits filed as inhibitors; 1.8% of 300,000 active; AID 540276; calls by dose curve; tested in HEK293 cells; note: potency is the fitted concentration of half-maximal effect
HCMV inh – human cytomegalovirus inhibition | HFF cells, HCMV-luciferase reporter, 72 h; hits give low values | activity change, negative = inhibition, % at 57.5 µM | 4.5% of 410,000 active; in the data active = activity change below about -60%; inconclusive = no clear call, values can overlap the other calls; inactive = above about -39%
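Two-dose cell screen: HFF monolayers treated with compounds and infected with luciferase-expressing HCMV at 1 PFU/cell, 72 h at 37C, then lysed for luciferase measurement.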
Vaccinia mCherry – vaccinia inhibition (mCherry reporter); Vaccinia virus mCherry reporter infection, fluorescence; Potency, µM (doses to about 36.5 µM), for inactives: at the top dose activity change, negative = inhibition, usual class: inhibitors; 0.63% of 310,000 active; calls by dose curve; tested in A549 cells; note: potency is the fitted concentration of half-maximal effect; nearly all actives have a fitted effect of over 35% in size
Active calls of the source: *; i = inactive; u = inconclusive; x = no result shown; ! = repeats disagree; [ ] = another dose, or the depositor's remark. % is set by controls: 0 for no effect and ±100 for the full control effect.

SMILES | LASV entry inh | FMDV inh | Vaccinia Venus | Marburg entry inh | HCMV inh | Vaccinia mCherry
COC(=O)CCC(=O)N1CCOCCOCCN(C(=O)CCC(=O)OC)CCOCCOCC1 | 7% | -18% | -10% | 7% | 3 | x
O=C(Nc1ccc(Cl)cc1)c1nc[nH]c1C(=O)NCc1ccccc1 | x | -27% | u | x | -74* | u
COc1ccc(C(=O)NNC(=O)CSc2nc(C(C)C)nc3ccccc23)cc1 | -12%[46.1 µM] | -14% | -15% | u | -65* | -12%
S=c1[nH]nc(C2CC2c2ccc(Cl)cc2)n1-c1ccc(Cl)cc1 (centres undefined) | 16µM* | -12% | u | -21% | 25 | -27%
O=[N+]([O-])c1c(Nc2cccc(O)c2)cc(Cl)c2nonc12 | u | 22µM* | u | u | -102* | u
CC(C)CC(=O)Nc1ccc(Nc2ccccc2)cc1 | 3.5µM* | 28% | -18% | u | 36 | -5%
O=C(CCCN1C(=O)/C(=C/c2ccccc2Cl)SC1=S)NNC(=O)c1ccc(Cl)cc1 | x | 7.9µM* | -14% | x | -75* | -7%
Cc1cc(S(=O)(=O)NCc2ccncc2)c(C)cc1Br | u | -3% | -24% | u | -87* | -8%
COc1ccc(/C=C/C(=O)c2ccccc2)cc1COc1ccccc1F | -29% | 20µM* | x | u | -8 | x
O=C1CCCC2=C1[C@H]1O[C@](c3ccsc3)(Cc3c1ccc1ccccc31)O2 | x | x | x | -14%[14.2 µM] | x | x
CCOC(=O)N1CCN(C(=O)CSCC(=O)Nc2nc(-c3ccc(-c4ccccc4)cc3)cs2)CC1 | x | u | u | x | -77* | u
CC1CCCN(CCOCCOc2ccc(Cl)cc2Br)C1 (centres undefined) | u | -57% | x | 4.6µM* | -30 | x
CC(=O)c1ccc([C@@H]2C=C[C@H](O)[C@@H](CO)O2)cc1 | x | x | x | 23%[14.2 µM] | x | x
O=C(CC12CC3CC(CC(C3)C1)C2)N/N=C\c1ccc[nH]1 | -9% | 14% | 6% | 18%[46.1 µM] | -12 | -8%
Cc1ccc(S(=O)(=O)CCC(=O)Nc2nc(C(C)(C)C)cs2)cc1 | x | -26% | x | x | -20 | x
Cc1nn(C(C)(C)C)c(OC(=O)c2cccs2)c1S(=O)(=O)c1ccccc1 | 11µM* | u | u | u | 4 | u
COc1cccc(C(=O)Nc2sc3c(c2C(=O)O)CCCC3)c1 | 10µM* | 32% | u | 11µM* | 18 | u
CCOC(=O)CSc1nc2ccccc2n2c(C)nnc12 | u | -11% | -11% | -5%[46.1 µM] | 13 | 0%
c1ccc2c(NCC3CCCO3)nc(N3CCCCC3)nc2c1 (centres undefined) | x | -24% | x | x | u | x
CC(C(=O)Nc1ccc([N+](=O)[O-])cc1)N1CCN(C/C=C/c2ccccc2)CC1 (centres undefined) | 8% | 28µM* | -28% | 13µM* | u | -29%
COC(=O)CCCC1=CC2=C(c3ccccc3)C(=O)C(C)(OC(=O)C3CCCC3)C(=O)C2=CN1c1ccccc1 (centres undefined) | x | -4% | -13% | 4%[14.2 µM] | 30 | i
CCOC(=O)Cc1csc(NC(=O)CS(=O)(=O)Cc2ccccc2)n1 | 4% | -21% | -8% | -22% | 10 | -7%
Cc1cc(NC(=O)c2ccc(-c3ccccc3[N+](=O)[O-])o2)no1 | x | 55% | x | x | -3 | x
COc1ccc([C@H](CC(=O)N2CCOCC2)C(C)C)cc1 | x | x | x | -1% | x | x
CCOC(=S)SCC(=O)Nc1nccs1 | -12% | 22µM* | -14% | u | 3 | -3%
SMILES | LASV entry inh | FMDV inh | Vaccinia Venus | Marburg entry inh | HCMV inh | Vaccinia mCherry
CCCOc1ccccc1Cn1c(=O)sc2ccccc21 | 0%[46.1 µM] | -19% | -2% | 9%[46.1 µM] | -17 | -3%
COc1cccc(NC(=O)N(C)C[C@H]2Oc3cc(C#Cc4ccncc4)ccc3S(=O)(=O)N([C@H](C)CO)C[C@H]2C)c1 | x | 91% | u | x | -109* | u
Cn1cnc2c(cnn2C)c1=N | 20%[46.1 µM] | -10% | 3% | 6%[46.1 µM] | 9 | -19%
COc1cc(=O)n2c(c1C(=O)N(C)Cc1cscn1)CCN(Cc1ccc3c(c1)OCCO3)CC2 | x | -12% | 0% | x | x | -17%
CC(=O)c1c(C)[nH]c(C(=O)COc2cc(C)cc(C)c2)c1C | 2% | -14% | x | u | -62* | x
COc1ccc(OC)c(-c2cc(C(=O)Nc3ccc(C)c(C)c3)no2)c1 | 29%[46.1 µM] | 2% | 0% | -18%[46.1 µM] | 26 | -12%
CCCC[n+]1c2ccccc2cc2ccccc21 | x | 28µM* | u | x | u | -10%
O=C(Nc1ccc(-c2csc(-c3ccccc3)n2)cc1)c1ccccc1 | u | 0% | x | u | -101* | x
COc1ccccc1CC1CC(=O)N(c2cccc(Cl)c2C)C1=O (centres undefined) | x | 15% | x | x | 9 | x
CCCOCc1ccc(O)c2ncccc12 | u | -18% | u | u | -104* | u
COc1cccc(CNC(=O)CCC2CCCN(C(=O)c3cc4ccccc4o3)C2)c1 (centres undefined) | u | 2% | -20% | 11µM* | 10 | -19%
N#Cc1ccc(COC(=O)c2ccc(N3CCCC3)c([N+](=O)[O-])c2)cc1 | 3% | -12% | -9% | -16%[46.1 µM] | -35 | i
Cc1ccc(NC(=O)c2ccc(C)c(S(=O)(=O)N3CCCCCC3)c2)cc1 | u | -18% | -13% | x | u | -1%
CCO[C@H](c1cc(OC)cc([N+](=O)[O-])c1OC)[C@H](C)C=CCC(=O)OC | x | x | x | 1%[14.2 µM] | x | x
COc1ccc(OC)c(C=C2CCc3ccccc3C2=O)c1 | x | 37% | -22% | x | -96* | 2%
COc1cc(CNC(C)(C)CO)cc(Br)c1OCc1ccccc1 | u | -14% | -12% | u | -32 | -13%
NC(=S)NN=C1CCC(C2CCCCC2)CC1 (centres undefined) | -20%[46.1 µM] | -18% | -7% | u | -80* | -27%
CNc1cc(Cl)c2nonc2c1[N+](=O)[O-] | u | 13µM* | u | u | -99* | -27%
COc1ccc([C@H]2SCC(=O)Nc3c2c(=O)[nH]n3C2CCCCC2)cc1 | x | x | x | 0% | x | x
CC(NC(=O)COc1ccccc1-c1ccccc1)c1ccccc1 (centres undefined) | 18µM* | u | -6% | u | -69* | i
COc1ccc2c(c1)[C@@H](NC(=O)OCc1ccccc1)[C@H](C)[C@@H](c1ccccc1)N2Cc1cccc(F)c1 | x | x | x | x | -10 | x
C=CCOc1ccc(CN(C)C(=O)CNC(=O)c2ccc(-c3ccccc3)cc2)cc1 | u | 13µM* | -30% | u | -81* | i
Cc1c(Cl)cccc1N1C(=O)[C@@H]2[C@H](ON(c3ccccc3)[C@H]2c2cccnc2)C1=O | x | x | x | 2% | x | x
